The full data set covers some 7,900 targets. This sample favours those with a hit. About 0.6% of all pairs of compound and target were hits.
Tests used:
Assay in all cases: log2 fold change, soluble protein after heating vs DMSO (PISA); higher = thermal stabilisation; K562 cells, 10 uM, 30 min; active = over 0.2 and 3.5 SD of the protein, either way, in both replicates (recomputed)
IRAK-1-4 Inhibitor I = compound: C1COCCN1CCN2C3=CC=CC=C3N=C2NC(=O)C4=CC(=CC=C4)[N+](=O)[O-] [IRAK-1-4 Inhibitor I]
Outline: (§1)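 Thermal stability values are relative to control samples and come from duplicates. They are expressed as log2 fold changes. For measurement, K562 cells (2×10^6 cells/mL) received 10 μM compound for 30 min, and aliquots were heated for 3 min over 48°C-58°C, pooled, and extracted at 4°C in PBS with 0.5% NP-40. Soluble protein, the supernatant after 21,000xg for 90 min, was quantified by TMTpro 16plex LC-MS/MS with equalised channel sums.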

ibrutinib = compound: C=CC(=O)N1CCC[C@@H](n2nc(-c3ccc(Oc4ccccc4)cc3)c3c(N)ncnc32)C1 [ibrutinib]
Outline: as §1

[1] = compound: CC(=O)c1cnc2ccc(-c3cc(Cl)c(O)c(Cl)c3)nc2c1N[C@H]1CC[C@H](CN(C)C)CC1
Outline: as §1

ralimetinib = compound: CC(C)(C)Cn1c(N)nc2ccc(-c3[nH]c(C(C)(C)C)nc3-c3ccc(F)cc3)nc21 [ralimetinib]
Outline: as §1

[2] = compound: CC(C)(O)CC(=O)NCCn1ccc2ncnc(Nc3ccc(Oc4cccc(C(F)(F)F)c4)c(Cl)c3)c21
Outline: as §1

[3] = compound: CC(C)C1=C2N=C(C=C(N2N=C1)NCC3=CC=CC=C3)NCCCCCCN
Outline: as §1

[4] = compound: CC(C)C[C@@H](C=O)NC(=O)[C@H](CC(C)C)NC(=O)[C@H](CC(C)C)NC(=O)OCc1ccccc1
Outline: as §1

pinometostat = compound: CC(C)N(C[C@H]1O[C@@H](n2cnc3c(N)ncnc32)[C@H](O)[C@@H]1O)[C@H]1C[C@@H](CCc2nc3cc(C(C)(C)C)ccc3[nH]2)C1 [pinometostat]
Outline: as §1

[5] = compound: CC1=C(C(CC(=O)N1)C2=CC=C(C=C2)C(F)(F)F)C(=O)NC3=C(C=C4C(=C3)C=NN4)F
Outline: as §1

[6] = compound: CC1=C(C2=C(C=C1)C(=O)C3=CC=CC=C3N2CCCN)C
Outline: as §1

[7] = compound: CC1=C(C=C(C=C1)NC(=O)C2=CC(=CC=C2)C(C)(C)C#N)NC3=CC4=C(C=C3)N=CN(C4=O)C
Outline: as §1

[8] = compound: CC1=C(C=C(C=C1)NC(=O)C2=CC(=CC=C2)N(C)C)NC(=O)C3=CC=C(C=C3)O
Outline: as §1

[9] = compound: CC1=CC=C(C=C1)SC2=C3C=C(SC3=CN=C2)C(=O)N
Outline: as §1

[10] = compound: CC1=NC(=CC=C1)C2=C(N=C(N2)C(C)(C)C)C3=CC4=NC=CN=C4C=C3
Outline: as §1

Nexturastat A = compound: CCCCN(Cc1ccc(C(=O)NO)cc1)C(=O)Nc1ccccc1 [Nexturastat A]
Outline: as §1

vemurafenib = compound: CCCS(=O)(=O)Nc1ccc(F)c(C(=O)c2c[nH]c3ncc(-c4ccc(Cl)cc4)cc23)c1F [vemurafenib]
Outline: as §1

[11] = compound: CCCS(=O)(=O)Nc1ccc(F)c(C(=O)c2c[nH]c3ncc(Cl)cc23)c1F
Outline: as §1

[12] = compound: CCCc1cc(C)[nH]c(=O)c1CNC(=O)c1cc(-c2ccnc(N3CCN(C)CC3)c2)cc2c1cnn2C(C)C
Outline: as §1

givinostat = compound: CCN(CC)Cc1ccc2cc(COC(=O)Nc3ccc(C(=O)NO)cc3)ccc2c1 [givinostat]
Outline: as §1

barasertib = compound: CCN(CCCOc1ccc2c(Nc3cc(CC(=O)Nc4cccc(F)c4)[nH]n3)ncnc2c1)CCOP(=O)(O)O [barasertib]
Outline: as §1

Measured: log2 fold change

ERCC6 (UniProt Q03468)
UniProt Q03468, sequence (Q03468 whole entry, looked up): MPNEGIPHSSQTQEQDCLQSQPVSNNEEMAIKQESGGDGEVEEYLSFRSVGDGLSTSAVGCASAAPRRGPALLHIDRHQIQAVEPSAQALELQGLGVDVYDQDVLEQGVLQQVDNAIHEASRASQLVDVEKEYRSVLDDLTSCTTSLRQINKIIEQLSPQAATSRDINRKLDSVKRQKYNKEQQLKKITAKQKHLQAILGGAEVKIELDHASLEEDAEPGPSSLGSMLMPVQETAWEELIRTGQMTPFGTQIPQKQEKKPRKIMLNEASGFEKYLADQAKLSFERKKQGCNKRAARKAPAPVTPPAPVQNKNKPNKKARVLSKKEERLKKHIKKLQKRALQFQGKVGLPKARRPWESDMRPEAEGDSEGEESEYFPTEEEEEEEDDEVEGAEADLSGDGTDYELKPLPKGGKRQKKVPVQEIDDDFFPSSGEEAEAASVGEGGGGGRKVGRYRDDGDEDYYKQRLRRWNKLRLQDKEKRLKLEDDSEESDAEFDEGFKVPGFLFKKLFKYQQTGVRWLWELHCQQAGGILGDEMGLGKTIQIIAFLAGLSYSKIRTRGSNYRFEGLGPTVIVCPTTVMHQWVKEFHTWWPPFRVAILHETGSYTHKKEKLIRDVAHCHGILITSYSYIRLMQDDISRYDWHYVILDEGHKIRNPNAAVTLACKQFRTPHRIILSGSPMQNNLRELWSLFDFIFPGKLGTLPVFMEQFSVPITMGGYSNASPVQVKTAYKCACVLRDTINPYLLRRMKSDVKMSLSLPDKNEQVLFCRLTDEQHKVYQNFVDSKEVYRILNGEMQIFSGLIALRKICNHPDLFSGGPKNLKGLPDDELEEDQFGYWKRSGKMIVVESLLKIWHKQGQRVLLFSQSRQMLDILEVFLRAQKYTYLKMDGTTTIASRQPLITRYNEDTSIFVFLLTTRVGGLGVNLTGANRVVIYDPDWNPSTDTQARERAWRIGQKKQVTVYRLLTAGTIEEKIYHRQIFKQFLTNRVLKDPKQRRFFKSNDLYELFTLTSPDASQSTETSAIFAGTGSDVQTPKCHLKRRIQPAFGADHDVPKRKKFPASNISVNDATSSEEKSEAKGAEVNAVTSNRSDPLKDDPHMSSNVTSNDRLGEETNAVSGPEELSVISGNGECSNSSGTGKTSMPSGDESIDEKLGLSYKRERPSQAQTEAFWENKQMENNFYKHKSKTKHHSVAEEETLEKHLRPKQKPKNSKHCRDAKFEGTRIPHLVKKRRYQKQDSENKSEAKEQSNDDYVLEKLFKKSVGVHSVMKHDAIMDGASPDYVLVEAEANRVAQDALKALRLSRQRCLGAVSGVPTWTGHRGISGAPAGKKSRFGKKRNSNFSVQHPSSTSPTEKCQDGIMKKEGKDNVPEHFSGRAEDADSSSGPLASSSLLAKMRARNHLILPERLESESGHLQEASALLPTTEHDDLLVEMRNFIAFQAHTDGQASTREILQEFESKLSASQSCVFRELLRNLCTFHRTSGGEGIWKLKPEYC
inactive: IRAK-1-4 Inhibitor I 0.05 | ibrutinib -0.079 | [1] 0.11 | ralimetinib 0.05 | [2] -0.094 | [3] -0.015 | [4] 0.018 | pinometostat -0.078 | [5] 0.157 | [6] -0.041 | [7] -0.127 | [8] -0.038 | [9] 0.005 | [10] -0.038 | Nexturastat A -0.126 | vemurafenib 0.064 | [11] 0.074 | [12] -0.017 | givinostat 0.071 | barasertib 0.065

DCAF13 (UniProt Q9NV06)
UniProt Q9NV06, sequence (Q9NV06 whole entry, looked up): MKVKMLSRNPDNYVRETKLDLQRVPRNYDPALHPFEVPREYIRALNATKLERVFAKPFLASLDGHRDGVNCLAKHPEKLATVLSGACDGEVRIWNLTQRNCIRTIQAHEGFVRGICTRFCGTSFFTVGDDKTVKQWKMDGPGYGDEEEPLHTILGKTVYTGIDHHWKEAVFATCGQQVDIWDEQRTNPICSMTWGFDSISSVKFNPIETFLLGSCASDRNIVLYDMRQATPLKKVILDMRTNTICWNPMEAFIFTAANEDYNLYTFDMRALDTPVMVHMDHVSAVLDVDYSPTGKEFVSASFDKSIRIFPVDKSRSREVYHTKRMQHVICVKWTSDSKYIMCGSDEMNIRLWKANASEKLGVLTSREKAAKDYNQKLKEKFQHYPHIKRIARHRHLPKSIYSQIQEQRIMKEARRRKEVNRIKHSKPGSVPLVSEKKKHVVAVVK
inactive: IRAK-1-4 Inhibitor I -0.079 | ibrutinib 0.019 | [1] 0.101 | ralimetinib 0.077 | [2] 0.032 | [3] -0.078 | [4] 0.165 | pinometostat 0.263 | [5] 0.037 | [6] -0.33 | [7] -0.038 | [8] 0.007 | [9] -0.123 | [10] -0.067 | Nexturastat A 0.205 | vemurafenib -0.117 | [11] -0.062 | [12] 0.089 | givinostat 0.017 | barasertib -0.084

EIF2AK1 (UniProt Q9BQI3)
active: [4] 0.279
inactive: IRAK-1-4 Inhibitor I -0.016 | ibrutinib 0.018 | [1] 0.035 | ralimetinib -0.011 | [2] 0.056 | [3] 0.023 | pinometostat 0.031 | [6] -0.114 | [7] -0.027 | [8] -0.007 | [9] 0.079 | [10] -0.019 | Nexturastat A -0.087 | vemurafenib 0.005 | [11] 0.044 | [12] 0.179 | givinostat -0.051 | barasertib -0.017

DNAH5 (UniProt Q8TE73)
inactive: IRAK-1-4 Inhibitor I 0.074 | ibrutinib 0.039 | ralimetinib 0.004 | [2] 0.031 | [3] -0.09 | [4] 0.009 | pinometostat 0.055 | [5] -0.023 | [6] 0.106 | [7] -0.047 | [8] 0 | [10] -0.036 | Nexturastat A -0.021 | vemurafenib -0.077 | [11] 0.014 | [12] -0.044 | givinostat 0.012 | barasertib 0.03
active: [9] 0.431

EHBP1 (UniProt Q8NDI1)
inactive: [1] 0.018 | [6] -0.003 | [12] -0.028

ENTR1 (UniProt Q96C92)
inactive: [3] -0.156 | [9] -0.091 | vemurafenib 0.06 | [11] -0.105 | givinostat 0.062

EIF4G1 (UniProt Q04637)
inactive: [1] -0.334 | [6] 0.067 | vemurafenib -0.071

EPHX2 (UniProt E5RI53)
inactive: ibrutinib 0.085 | [2] 0.071 | Nexturastat A 0.029 | barasertib 0.094

FAM160A2 isoform 2 (UniProt Q8N612)
inactive: IRAK-1-4 Inhibitor I 0.029 | ibrutinib -0.003 | ralimetinib -0.029 | [2] -0.326 | [4] 0.013 | pinometostat 0.004 | [5] -0.146 | [6] 0.102 | [8] 0.134 | [10] 0.016 | Nexturastat A -0.066 | vemurafenib -0.164 | [12] -0.172 | barasertib 0.109

DDB1 isoform 2 (UniProt Q16531)
inactive: ibrutinib -0.034 | [2] 0.078 | [7] -0.144 | Nexturastat A -0.061 | barasertib 0.116

DNAJB1 (UniProt M0R128)
inactive: ibrutinib -0.077 | [6] 0.111 | vemurafenib -0.002 | barasertib 0.135

CTSS (UniProt P25774)
UniProt P25774, sequence (P25774 whole entry, looked up): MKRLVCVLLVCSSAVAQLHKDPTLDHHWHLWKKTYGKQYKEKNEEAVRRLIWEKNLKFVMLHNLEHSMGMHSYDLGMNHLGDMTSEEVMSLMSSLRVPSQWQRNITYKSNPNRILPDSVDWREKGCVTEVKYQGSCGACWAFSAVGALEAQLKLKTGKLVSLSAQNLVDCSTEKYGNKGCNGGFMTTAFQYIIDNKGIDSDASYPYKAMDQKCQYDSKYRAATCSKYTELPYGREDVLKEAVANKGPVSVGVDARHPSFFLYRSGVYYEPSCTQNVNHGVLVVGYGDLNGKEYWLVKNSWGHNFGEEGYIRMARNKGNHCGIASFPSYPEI
inactive: IRAK-1-4 Inhibitor I -0.023 | ralimetinib -0.026 | [4] 0.12 | pinometostat -0.001 | [6] 0.316 | [7] 0.032 | [8] -0.045 | [10] -0.068 | vemurafenib -0.053

DDX46, A0A0C4DG89
inactive: [2] -0.123 | [5] -0.005 | Nexturastat A 0.058 | [12] 0.149

DHPS (UniProt M0R1T2)
inactive: ibrutinib 0.124 | [7] 0.118 | barasertib 0.11

EPHB4 (UniProt P54760)
UniProt P54760, sequence (P54760 whole entry, looked up): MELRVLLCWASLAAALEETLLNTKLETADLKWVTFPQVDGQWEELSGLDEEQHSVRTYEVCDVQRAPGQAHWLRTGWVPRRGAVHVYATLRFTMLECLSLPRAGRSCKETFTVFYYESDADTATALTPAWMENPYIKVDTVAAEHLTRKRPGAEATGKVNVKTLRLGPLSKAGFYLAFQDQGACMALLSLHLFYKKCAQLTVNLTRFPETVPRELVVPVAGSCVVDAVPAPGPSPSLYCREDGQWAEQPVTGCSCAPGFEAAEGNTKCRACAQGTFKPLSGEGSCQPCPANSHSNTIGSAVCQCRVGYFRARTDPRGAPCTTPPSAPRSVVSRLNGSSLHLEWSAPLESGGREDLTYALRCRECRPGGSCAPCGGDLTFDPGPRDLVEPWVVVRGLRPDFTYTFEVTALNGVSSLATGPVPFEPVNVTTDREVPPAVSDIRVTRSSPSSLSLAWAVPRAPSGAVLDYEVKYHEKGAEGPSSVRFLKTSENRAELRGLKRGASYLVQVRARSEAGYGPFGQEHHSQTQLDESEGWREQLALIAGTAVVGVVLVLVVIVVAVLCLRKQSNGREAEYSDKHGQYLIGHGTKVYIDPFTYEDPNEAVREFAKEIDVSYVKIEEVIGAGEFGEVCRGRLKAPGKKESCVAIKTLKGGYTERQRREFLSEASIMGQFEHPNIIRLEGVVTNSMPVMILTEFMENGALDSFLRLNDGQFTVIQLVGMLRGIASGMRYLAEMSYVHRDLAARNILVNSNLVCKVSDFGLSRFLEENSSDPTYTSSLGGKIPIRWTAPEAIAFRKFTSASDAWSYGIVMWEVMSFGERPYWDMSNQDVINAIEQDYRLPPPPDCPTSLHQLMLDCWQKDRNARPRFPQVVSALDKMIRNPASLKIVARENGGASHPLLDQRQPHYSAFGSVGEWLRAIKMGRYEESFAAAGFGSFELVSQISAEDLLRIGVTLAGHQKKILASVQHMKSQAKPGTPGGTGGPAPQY
inactive: ralimetinib 0.131 | [4] 0.241 | [7] 0.057 | [8] -0.07 | [9] 0.392 | [11] -0.126 | [12] 0.001

ELF1 (UniProt P32519)
active: [2] -0.567
inactive: IRAK-1-4 Inhibitor I -0.12 | [1] 0.143 | ralimetinib 0.186 | [3] -0.072 | [4] -0.076 | pinometostat 0.053 | [5] -0.22 | [6] -0.473 | [7] 0.056 | [8] -0.05 | [9] 0 | [10] 0.033 | Nexturastat A -0.051 | [11] 0.091 | givinostat 0.152

DDX27 (UniProt Q96GQ7)
inactive: IRAK-1-4 Inhibitor I -0.037 | [1] 0.115 | ralimetinib 0.04 | [2] 0.106 | [3] -0.177 | [4] 0.104 | pinometostat 0.311 | [5] -0.344 | [6] -0.351 | [7] -0.026 | [8] -0.057 | [10] -0.293 | Nexturastat A 0.249 | vemurafenib -0.25 | [12] -0.142 | givinostat 0.081

FADS1 (UniProt F5GYH4)
inactive: IRAK-1-4 Inhibitor I 0.02 | ibrutinib -0.093 | pinometostat 0.075 | [6] -0.097 | [10] -0.254 | vemurafenib -0.052 | barasertib 0.024

ELOVL7 (UniProt A1L3X0)
UniProt A1L3X0, sequence (A1L3X0 whole entry, looked up): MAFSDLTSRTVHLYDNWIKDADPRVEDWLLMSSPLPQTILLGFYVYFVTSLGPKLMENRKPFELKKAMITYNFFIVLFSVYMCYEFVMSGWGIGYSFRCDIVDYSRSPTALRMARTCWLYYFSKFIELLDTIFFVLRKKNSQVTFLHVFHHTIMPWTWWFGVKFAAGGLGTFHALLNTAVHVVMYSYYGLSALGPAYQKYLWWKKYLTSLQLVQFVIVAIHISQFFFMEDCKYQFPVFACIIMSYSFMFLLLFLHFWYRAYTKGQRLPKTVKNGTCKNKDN
inactive: [1] 0.059 | [2] -0.177 | [6] 0.062 | Nexturastat A 0.016 | givinostat 0.034
active: [3] -0.617

ERF (UniProt P50548)
inactive: [2] 0.093 | [3] 0.186 | [6] 0.094 | [7] -0.551 | Nexturastat A 0.033 | givinostat -0.133

DCAF12 (UniProt Q5T6F0)
inactive: [7] -0.136 | [12] 0.08

CWF19L2 (UniProt Q2TBE0)
inactive: IRAK-1-4 Inhibitor I 0.029 | [1] -0.075 | ralimetinib 0.014 | [3] 0.184 | [4] 0.02 | pinometostat 0.098 | [6] 0.106 | [7] -0.048 | [8] 0.046 | [9] 0.166 | [10] -0.038 | [11] -0.057 | givinostat 0.035

DOP1A (UniProt Q5JWR5)
inactive: ibrutinib -0.093 | [2] -0.054 | [3] 0.092 | vemurafenib 0.045 | [12] -0.166 | givinostat 0.057 | barasertib -0.047
active: Nexturastat A 0.47

F2RL3 (UniProt Q96RI0)
inactive: [1] 0.02 | ralimetinib -0.084 | [3] 0.081 | [4] 0.021 | [6] 0.1 | [8] 0.032 | [9] 0.053 | vemurafenib -0.156 | [11] 0.035 | givinostat -0.06

FAM117B (UniProt Q6P1L5)
UniProt Q6P1L5, sequence (Q6P1L5 whole entry, looked up): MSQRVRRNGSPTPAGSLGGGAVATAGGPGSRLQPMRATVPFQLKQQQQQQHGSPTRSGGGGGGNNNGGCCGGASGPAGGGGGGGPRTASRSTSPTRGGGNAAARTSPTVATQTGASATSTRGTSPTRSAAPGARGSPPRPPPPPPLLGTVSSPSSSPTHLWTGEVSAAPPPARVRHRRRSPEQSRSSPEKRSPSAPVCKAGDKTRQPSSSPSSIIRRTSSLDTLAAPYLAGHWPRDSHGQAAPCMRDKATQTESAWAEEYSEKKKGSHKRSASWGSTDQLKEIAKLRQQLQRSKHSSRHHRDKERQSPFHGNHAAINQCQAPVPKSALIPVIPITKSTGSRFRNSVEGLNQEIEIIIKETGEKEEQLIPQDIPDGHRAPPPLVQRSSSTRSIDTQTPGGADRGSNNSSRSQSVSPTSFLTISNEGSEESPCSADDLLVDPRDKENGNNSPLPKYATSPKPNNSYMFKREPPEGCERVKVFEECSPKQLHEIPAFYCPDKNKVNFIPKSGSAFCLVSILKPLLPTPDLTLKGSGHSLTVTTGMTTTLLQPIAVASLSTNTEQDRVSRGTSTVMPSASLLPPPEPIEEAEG
inactive: IRAK-1-4 Inhibitor I 0.238 | [1] -0.593 | ralimetinib -0.177 | [2] -0.255 | [3] 0.144 | [4] 0.016 | pinometostat -0.175 | [6] 0.037 | [8] -0.035 | [10] -0.126 | Nexturastat A 0.394 | vemurafenib 0.043 | givinostat 0.212

EDRF1 (UniProt Q3B7T1)
inactive: ibrutinib 0.068 | ralimetinib 0.04 | [2] 0.048 | [3] 0.004 | [4] 0.066 | [7] -0.022 | [8] 0.21 | Nexturastat A -0.042 | [12] 0.019 | givinostat 0.114 | barasertib -0.036

EGR1 (UniProt P18146)
inactive: ibrutinib 0 | ralimetinib 0.042 | [2] 0.044 | [3] -0.452 | [4] 0.153 | [5] 0.188 | [6] -0.472 | [7] -0.128 | [8] -0.024 | [9] -0.404 | Nexturastat A 0.53 | vemurafenib 0.305 | [11] -0.13 | [12] -0.027 | givinostat -0.06 | barasertib -0.048
active: [1] -1.07

DERPC (UniProt P0CG12)
UniProt P0CG12, sequence (P0CG12 whole entry, looked up): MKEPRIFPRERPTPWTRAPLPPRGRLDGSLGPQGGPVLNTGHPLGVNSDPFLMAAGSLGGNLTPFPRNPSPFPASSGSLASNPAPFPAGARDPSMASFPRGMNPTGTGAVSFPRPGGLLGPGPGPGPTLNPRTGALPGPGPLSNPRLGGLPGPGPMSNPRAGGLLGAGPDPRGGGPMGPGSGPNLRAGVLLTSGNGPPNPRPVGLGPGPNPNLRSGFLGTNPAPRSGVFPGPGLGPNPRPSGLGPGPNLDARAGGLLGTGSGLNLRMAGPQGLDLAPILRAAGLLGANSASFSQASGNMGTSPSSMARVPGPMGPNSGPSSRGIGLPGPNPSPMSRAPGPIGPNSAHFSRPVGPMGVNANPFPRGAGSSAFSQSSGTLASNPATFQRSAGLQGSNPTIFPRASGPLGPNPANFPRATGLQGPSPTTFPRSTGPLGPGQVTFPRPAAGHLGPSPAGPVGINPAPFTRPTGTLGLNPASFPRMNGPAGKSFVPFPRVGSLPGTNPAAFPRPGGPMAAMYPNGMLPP
inactive: IRAK-1-4 Inhibitor I -0.077 | ibrutinib 0.004 | ralimetinib 0.017 | [3] -0.003 | [4] -0.029 | pinometostat 0.161 | [5] 0.066 | [8] -0.052 | [10] 0.005 | vemurafenib 0.07 | [12] -0.029 | barasertib 0.012
active: givinostat 0.454

EID1 (UniProt Q9Y6B2)
inactive: [2] 0.002 | [3] 0.05 | [5] 0.05 | [6] -0.281 | [7] -0.047 | [9] 0.019 | Nexturastat A 0.18 | [11] -0.107 | [12] 0.135 | givinostat -0.134

DHRS13 (UniProt Q6UX07)
UniProt Q6UX07, sequence (Q6UX07 whole entry, looked up): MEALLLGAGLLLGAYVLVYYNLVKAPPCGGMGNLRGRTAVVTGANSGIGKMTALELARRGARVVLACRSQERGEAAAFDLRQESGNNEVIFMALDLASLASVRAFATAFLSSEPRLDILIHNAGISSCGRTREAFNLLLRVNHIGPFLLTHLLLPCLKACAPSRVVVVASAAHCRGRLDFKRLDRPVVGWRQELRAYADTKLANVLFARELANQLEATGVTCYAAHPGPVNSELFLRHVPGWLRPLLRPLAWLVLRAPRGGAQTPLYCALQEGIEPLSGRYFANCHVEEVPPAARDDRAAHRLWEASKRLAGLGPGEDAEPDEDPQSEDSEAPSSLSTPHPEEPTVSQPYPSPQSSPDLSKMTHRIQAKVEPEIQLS
inactive: IRAK-1-4 Inhibitor I -0.275 | [1] -0.051 | ralimetinib 0.035 | [3] -0.007 | [4] 0.144 | pinometostat 0.224 | [5] -0.168 | [6] -0.085 | [7] -0.106 | [8] 0.027 | [10] -0.055 | vemurafenib -0.062 | [12] 0.084 | givinostat 0.249

DEGS1 (UniProt O15121)
inactive: ibrutinib 0.049 | [1] 0.066 | [2] 0.013 | [3] 0.074 | [5] -0.118 | [6] 0.197 | [7] -0.088 | [9] 0.003 | Nexturastat A -0.062 | vemurafenib -0.185 | [11] 0.033 | [12] -0.053 | givinostat -0.023 | barasertib -0.018

From the supplement of paper PMC10849652
